ChEMBL document CHEMBL4513141, “CO-ADD screening of NIH (USA) - Clinical Collection” (2021)
Measured potencies and affinities stand elsewhere.

system: Candida albicans; conditions: 20 µM

SMILES	Inhibition
CCCN1CCCC[C@H]1C(=O)Nc1c(C)cccc1C.Cl [ROPIVACAINE HYDROCHLORIDE]	3.24%
CN(C)CC/C=C1/c2ccccc2COc2ccc(CC(=O)O)cc21.Cl [OLOPATADINE HYDROCHLORIDE]	4.03%
Cl.O=C1[C@H]2CCCC[C@H]2C(=O)N1CCCCN1CCN(c2nsc3ccccc23)CC1	2.33%
COc1ccc(-c2oc3c(CC=C(C)C)c(O[C@@H]4O[C@H](CO)[C@@H](O)[C@H](O)[C@H]4O)cc(O)c3c(=O)c2O[C@@H]2O[C@@H](C)[C@H](O)[C@@H](O)[C@H]2O)cc1 [ICARIIN]	4.36%
COc1ccc(C2CNC(=O)C2)cc1OC1CCCC1 (stereo not drawn) [ROLIPRAM]	4.38%
COCCCC/C(=N\OCCN)c1ccc(C(F)(F)F)cc1.O=C(O)/C=C\C(=O)O [FLUVOXAMINE MALEATE]	2.11%
CC(=O)[C@@]1(O)CC[C@H]2[C@@H]3C[C@H](C)C4=CC(=O)CC[C@]4(C)[C@H]3CC[C@@]21C	2.87%
CCOC(=O)[C@H](CCc1ccccc1)N[C@H]1CCc2ccccc2N(CC(=O)O)C1=O.Cl [BENAZEPRIL HYDROCHLORIDE]	3.12%
Cc1ccsc1C(=CCCN1CCC[C@@H](C(=O)O)C1)c1sccc1C.Cl [TIAGABINE HYDROCHLORIDE]	1.98%
CCN1CCC[C@H]1CNC(=O)c1cc(S(N)(=O)=O)ccc1OC [LEVOSULPIRIDE]	2.16%
COc1cc2nc(N3CCN(C(=O)C4CCCO4)CC3)nc(N)c2cc1OC (stereo not drawn) [TERAZOSIN]	3.05%
CC[C@H](C)C(=O)O[C@H]1C[C@H](O)C=C2C=C[C@H](C)[C@H](CC[C@@H](O)C[C@@H](O)CC(=O)[O-])[C@H]21.[Na+] [PRAVASTATIN SODIUM]	4.25%
O=C1C(c2c(O)[nH]c3ccccc23)=Nc2ccccc21	9.69%
CNCCCCOc1ccccc1Cc1ccccc1.Cl	1.66%
CO[C@H]1O[C@@H]2O[C@@]3(C)CC[C@H]4[C@H](C)CC[C@@H]([C@H]1C)[C@@]24OO3	19.1%
C[C@]12CC[C@@H]3c4ccc(O)cc4CC[C@H]3[C@@H]1CC[C@@H]2O [ESTRADIOL]	5.91%
CNCC[C@H](Oc1cccc2ccccc12)c1cccs1.Cl [DULOXETINE HYDROCHLORIDE]	3.07%
Nc1c2c(nc3c1CCC3)CCCC2 [IPIDACRINE]	3.22%
C[C@H]1[C@@H](OC(=O)CCC(=O)O)O[C@@H]2O[C@@]3(C)CC[C@H]4[C@H](C)CC[C@@H]1[C@@]24OO3	26.5%

SMILES	Inhibition
CCS(=O)(=O)CCn1c([N+](=O)[O-])cnc1C [TINIDAZOLE]	4.29%
CC(Cc1ccc(O)c(O)c1)(NN)C(=O)O.O (stereo not drawn)	2.35%
COc1ccc2cc([C@H](C)C(=O)[O-])ccc2c1.[Na+] [NAPROXEN SODIUM]	9.05%
C[C@]12CCC(=O)C=C1CC[C@@H]1[C@@H]2[C@@H](O)C[C@@]2(C)[C@H]1CC[C@]2(O)C(=O)COC(=O)CCC(=O)O [HYDROCORTISONE HEMISUCCINATE ANHYDROUS]	4.59%
CC(C)(C)NCC(O)COc1cccc2c1CC(O)C(O)C2 (stereo not drawn) [NADOLOL]	1.18%
COc1ccc(/C=C/C(=O)Nc2ccccc2C(=O)O)cc1OC	4.95%
CN(C)CC[C@@H](c1ccc(Br)cc1)c1ccccn1.O=C(O)/C=C\C(=O)O [DEXBROMPHENIRAMINE MALEATE]	1.43%
O=C(NCCN1CCOCC1)c1ccc(Cl)cc1 [MOCLOBEMIDE]	3.1%
C[n+]1ccccc1/C=N/O.[Cl-] [PRALIDOXIME CHLORIDE]	0.76%
COc1cc(C)c(/C=C/C(C)=C/C=C/C(C)=C/C(=O)O)c(C)c1C [ACITRETIN]	3.07%
CN(C)CCOC(c1ccc(Cl)cc1)c1ccccn1.O=C(O)/C=C\C(=O)O (stereo not drawn) [CARBINOXAMINE MALEATE]	0.99%
Cc1ncc([N+](=O)[O-])n1CC(O)CCl (stereo not drawn) [ORNIDAZOLE]	2.15%
CC1(C)O[C@@H]2C[C@H]3[C@@H]4C[C@H](F)C5=CC(=O)C=C[C@]5(C)[C@H]4[C@@H](O)C[C@]3(C)[C@]2(C(=O)CO)O1 [FLUNISOLIDE]	7.13%
Cc1ccc(-c2cc(C(F)(F)F)nn2-c2ccc(S(N)(=O)=O)cc2)cc1 [CELECOXIB]	2.46%
CC(=O)OCC(=O)[C@@]1(O)CC[C@H]2[C@@H]3CCC4=CC(=O)C=C[C@]4(C)[C@H]3[C@@H](O)C[C@@]21C [PREDNISOLONE ACETATE]	0.73%
C=C(CC)C(=O)c1ccc(OCC(=O)O)c(Cl)c1Cl [ETHACRYNIC ACID]	21.1%
CCC1(c2ccccc2)C(=O)NCNC1=O [PRIMIDONE]	2.22%
CC(=O)CCCCn1c(=O)c2c(ncn2C)n(C)c1=O [PENTOXIFYLLINE]	2.65%
NC(=O)c1cnccn1 [PYRAZINAMIDE]	1.92%
